Measured values as given in PubChem BioAssay (NCATS).
Inconclusive results are not listed. Unless noted, calls follow the shape of the dose curve; as a rule, active = well fitted curve in either direction with a large enough effect (not every such curve was filed as active); inconclusive = small, poorly fitted or top-dose-only effect, or another doubt; inactive = flat fitted curve, though single readings scatter.

What was measured:
[1] = AP1 Signaling Pathway (AID 357); details: ME-180 AP-1-bla reporter, EGF-induced, beta-lactamase ratio, 5 h; at 17.2 µM (top of the series) unless noted; also: % is scaled to controls: 0 for no effect and ±100 for the full control effect
In short: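 ME-180 cells with beta-lactamase reporter under AP-1 response element, stimulated with EC50 EGF; compounds tested in titration series, 5 h at 37 °C. CCF4 substrate added 2.5 h at room temperature; 460/530 nm emission ratio gave %activity and AC50.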

[2] = NFAT Signaling Pathway (AID 444); details: Jurkat NFAT-bla M1, carbachol, beta-lactamase ratio, 5 h; at 17.2 µM (top of the series) unless noted;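 also: carbachol stimulus at about its EC50 of 1 µM final; % is scaled to controls: 0 for no effect and ±100 for the full control effect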
In short: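 Jurkat cells carrying an NFAT-driven β-lactamase reporter and co-transfected muscarinic M1 receptor were treated with compound plus carbachol (1 uM final, an EC50 level) for 5 h at 37 °C. CCF4 loading followed for 1 h at RT; 460/530 nm ratio gave %activity.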

[3] = Stat Signaling Pathway (AID 446); details: ME-180 (cervical carcinoma) SIE beta-lactamase reporter, IL-6 stimulated, 5 h; at 17.2 µM (top of the series) unless noted;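 also: ME-180 cervical cancer cells given 40 pM IL-6 alongside compound; SIE-controlled beta-lactamase reporter measured as 460/530 nm FRET emission ratio; % is scaled to controls: 0 for no effect and ±100 for the full control effect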
In short: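 FRET read-out (405 nm excitation, 460/530 nm emission) of a beta-lactamase reporter under a STAT-inducible element in ME-180 cervical carcinoma cells. Cells with compound receive 40 pM IL-6 for 5 h. Values are normalised to AC90 stimulation and AC90 JAK-inhibitor controls.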

[4] = target: Glucocorticoid receptor (Homo sapiens) (UniProt P04150); assay: GR-GFP Redistribution (AID 450;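 active = compounds whose dose series gives a full or clear partial fitted curve of increased nuclear translocation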; also: potency is read from the fitted curve at half-maximal effect)
Sequence of Glucocorticoid receptor (Homo sapiens) (P04150 whole entry, looked up): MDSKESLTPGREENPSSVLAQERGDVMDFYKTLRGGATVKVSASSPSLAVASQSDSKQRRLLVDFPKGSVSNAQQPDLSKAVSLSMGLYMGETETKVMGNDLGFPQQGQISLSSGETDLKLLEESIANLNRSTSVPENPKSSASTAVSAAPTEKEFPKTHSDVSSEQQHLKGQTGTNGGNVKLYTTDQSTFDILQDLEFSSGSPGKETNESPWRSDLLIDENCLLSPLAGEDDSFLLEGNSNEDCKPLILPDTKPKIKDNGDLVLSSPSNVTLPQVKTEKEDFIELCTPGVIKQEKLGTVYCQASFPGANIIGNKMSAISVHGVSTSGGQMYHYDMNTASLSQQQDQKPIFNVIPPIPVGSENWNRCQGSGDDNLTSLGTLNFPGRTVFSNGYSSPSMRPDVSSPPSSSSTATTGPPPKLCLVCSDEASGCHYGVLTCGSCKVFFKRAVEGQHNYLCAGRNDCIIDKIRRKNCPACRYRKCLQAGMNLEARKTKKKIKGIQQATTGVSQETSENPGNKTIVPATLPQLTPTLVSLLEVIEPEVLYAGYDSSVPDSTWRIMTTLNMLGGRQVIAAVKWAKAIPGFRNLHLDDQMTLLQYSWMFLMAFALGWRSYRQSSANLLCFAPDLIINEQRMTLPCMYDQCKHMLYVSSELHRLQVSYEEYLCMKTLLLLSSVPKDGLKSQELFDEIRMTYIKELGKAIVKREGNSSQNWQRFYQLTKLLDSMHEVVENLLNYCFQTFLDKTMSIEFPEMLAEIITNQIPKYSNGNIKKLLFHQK

O=C(C1=C(O)C(=O)N(CCCN2CCOCC2)C1c1ccccn1)c1cc2ccccc2o1 (centres undefined)
inactive: activity change, negative = inhibition [1] 0.283% | activity change, negative = inhibition [2] 1.99% | activity, negative = inhibition [3] -5.61% | Potency [4] > 20.6 µM

Clc1ccc(-c2nn3c(-c4cccc(Cl)c4)nnc3s2)cc1
inactive: activity change, negative = inhibition [1] 10.2% | activity change, negative = inhibition [2] -4.86% | activity, negative = inhibition [3] 3.59% | Potency [4] > 20.6 µM

CN(C)CCNc1nc(-c2ccco2)c2c(c1C#N)CC(C)(C)OC2
inactive: activity change, negative = inhibition [1] 9.95% | activity change, negative = inhibition [2] -23% | activity, negative = inhibition [3] 12.9% | Potency [4] > 20.6 µM

COc1ccc(NC(=O)Nc2cccc(C(=O)N3CCOCC3)c2)cc1OC
inactive: activity change, negative = inhibition [1] 3.36% | activity change, negative = inhibition [2] -1.43% | activity, negative = inhibition [3] 0.00442% | Potency [4] > 20.6 µM

COc1ccc(/C(O)=C2/C(=O)C(=O)N(c3nc(C)c(C)s3)C2c2ccco2)cc1 (centres undefined)
inactive: activity change, negative = inhibition [1] -13.8% | activity change, negative = inhibition [2] 21.3% | activity, negative = inhibition [3] -14.6% | Potency [4] > 20.6 µM

COCCNc1oc(-c2ccc(F)cc2)nc1C#N
inactive: activity change, negative = inhibition [1] -13.6% | activity change, negative = inhibition [2] 7.25% | activity, negative = inhibition [3] -2.97% | Potency [4] > 20.6 µM

Cc1cc(C)cc(-n2c3nc4ccccc4nc3c3c(=O)n(Cc4ccco4)cnc32)c1
inactive: activity change, negative = inhibition [1] 8.24% | activity change, negative = inhibition [2] -18.2% | activity, negative = inhibition [3] -16.9% | Potency [4] > 20.6 µM

NS(=O)(=O)c1ccc(-c2ccc(C=NC3CCS(=O)(=O)C3)o2)cc1 (centres undefined)
inactive: activity change, negative = inhibition [1] 19.2% | activity change, negative = inhibition [2] -3.68% | activity, negative = inhibition [3] -5.15% | Potency [4] > 20.6 µM

Cn1c(=O)[nH]c(=O)c2c1nc(N(CCO)Cc1ccccc1)n2Cc1ccccc1Cl
inactive: activity change, negative = inhibition [1] -1.99% | activity change, negative = inhibition [2] -6.08% | activity, negative = inhibition [3] -4.12% | Potency [4] > 20.6 µM

Cc1nc2c(c(=O)n1CC1CCCO1)c1nc3ccccc3nc1n2CCC(C)C (centres undefined)
inactive: activity change, negative = inhibition [1] 6.32% | activity change, negative = inhibition [2] -6.4% | activity, negative = inhibition [3] -12.2% | Potency [4] > 20.6 µM

COc1ccc(/C(O)=C2/C(=O)C(=O)N(c3ncccn3)C2c2ccc(OC)c(OC)c2)cc1 (centres undefined)
inactive: activity change, negative = inhibition [1] 10.2% | activity change, negative = inhibition [2] -0.912% | activity, negative = inhibition [3] -6.81% | Potency [4] > 20.6 µM

COC(=O)c1ccc(Nc2cc(C)nc(-c3ccccc3O)n2)cc1
inactive: activity change, negative = inhibition [1] 15.3% | activity change, negative = inhibition [2] -10.8% | activity, negative = inhibition [3] -5.42% | Potency [4] > 20.6 µM

Nc1nnnn1N=C1CCCCC1
inactive: activity change, negative = inhibition [1] -7.36% | activity change, negative = inhibition [2] 0.933% | activity, negative = inhibition [3] -8.04% | Potency [4] > 20.6 µM

COc1ccc(/C(O)=C2/C(=O)C(=O)N(CCCN(C)C)C2c2ccc(C)o2)cc1Cl (centres undefined)
inactive: activity change, negative = inhibition [1] 9.2% | activity change, negative = inhibition [2] -6.18% | activity, negative = inhibition [3] 3.77% | Potency [4] > 20.6 µM

CCOC(=O)N1CCN(/C=C(\C#N)c2nc3ccccc3s2)CC1
inactive: activity change, negative = inhibition [1] -15.9% | activity change, negative = inhibition [2] 13.1% | activity, negative = inhibition [3] -10% | Potency [4] > 20.6 µM

Cc1ccc(C2CC(C(F)(F)F)n3ncc(C(N)=O)c3N2)cc1 (centres undefined)
inactive: activity change, negative = inhibition [1] -3.17% | activity change, negative = inhibition [2] 2.37% | activity, negative = inhibition [3] 5.84% | Potency [4] > 20.6 µM

O=c1oc2c(CN3CCCCC3)c(O)ccc2c2c1CCCCC2
inactive: activity change, negative = inhibition [1] 2.02% | activity change, negative = inhibition [2] -25.5% | activity, negative = inhibition [3] 9.48% | Potency [4] > 20.6 µM

Cc1c(C=NCCOCc2ccccc2)cnn1C
inactive: activity change, negative = inhibition [1] -2.81% | activity change, negative = inhibition [2] -4.41% | activity, negative = inhibition [3] 12.4% | Potency [4] > 20.6 µM

COC(=O)CSc1nc(N)c2c3c(sc2n1)CCCC3
inactive: activity change, negative = inhibition [1] -0.00134% | activity change, negative = inhibition [2] -7.55% | activity, negative = inhibition [3] 29.8% | Potency [4] > 20.6 µM

Cc1ccc(-c2nn(C)c(=O)c3ccccc23)cc1CNC(=O)CSc1nc2ccccc2o1
inactive: activity change, negative = inhibition [1] -10.6% | activity change, negative = inhibition [2] -12.2% | activity, negative = inhibition [3] -16.9% | Potency [4] > 20.6 µM

O=c1[nH]c2sc3c(c2c(=O)n1Cc1ccccc1)CCC3
inactive: activity change, negative = inhibition [1] -27.5% | activity change, negative = inhibition [2] 16.2% | activity, negative = inhibition [3] -5.31% | Potency [4] > 20.6 µM

CCOc1cccc(-c2nn3c(-c4ccccn4)nnc3s2)c1
inactive: activity change, negative = inhibition [1] -15% | activity change, negative = inhibition [2] -14.4% | activity, negative = inhibition [3] -1.87% | Potency [4] > 20.6 µM

CCOC(=O)C1=C(C(C)=O)C(c2cccnc2)C(C#N)=C(N)O1 (centres undefined)
inactive: activity change, negative = inhibition [1] 29.3% | activity change, negative = inhibition [2] -19% | activity, negative = inhibition [3] -12.3% | Potency [4] > 20.6 µM

COC(=O)c1c(C)[nH]c(C(=O)OCc2ccc(F)cc2)c1C
inactive: activity change, negative = inhibition [1] 14.7% | activity change, negative = inhibition [2] 5.66% | activity, negative = inhibition [3] -8.92% | Potency [4] > 20.6 µM

CCCC1C2C(=O)N(c3ccccc3OC)C(=O)C2ON1c1ccccc1 (centres undefined)
inactive: activity change, negative = inhibition [1] 1.4% | activity change, negative = inhibition [2] 4.89% | activity, negative = inhibition [3] 0.927% | Potency [4] > 20.6 µM

C=C(C)CN1CCN(c2c(CCC#N)c(C)c(C#N)c3nc4ccccc4n23)CC1
inactive: activity change, negative = inhibition [1] 6.83% | activity change, negative = inhibition [2] 20% | activity, negative = inhibition [3] 9.9% | Potency [4] > 20.6 µM

CCn1cc(C(=O)NCC2CCCO2)c(=O)c2cc(F)c(N3CCN(C)CC3)cc21 (centres undefined)
inactive: activity change, negative = inhibition [1] -11.4% | activity change, negative = inhibition [2] -20.1% | activity, negative = inhibition [3] -0.513% | Potency [4] > 20.6 µM

COc1cccc(C2/C(=C(\O)c3ccc4c(c3)OCCO4)C(=O)C(=O)N2CCN(C)C)c1 (centres undefined)
inactive: activity change, negative = inhibition [1] -3.08% | activity change, negative = inhibition [2] 2.4% | activity, negative = inhibition [3] 9.63% | Potency [4] > 20.6 µM

CCOC(=O)C(Oc1ccc(=O)[nH]n1)C(C)=O (centres undefined)
inactive: activity change, negative = inhibition [1] 3.6% | activity change, negative = inhibition [2] 5.95% | activity, negative = inhibition [3] 2.15% | Potency [4] > 20.6 µM

c1ccc(-c2nnc3n2N=C(c2ccc4c(c2)OCO4)CS3)nc1
inactive: activity change, negative = inhibition [1] 2.99% | activity change, negative = inhibition [2] 19.9% | activity, negative = inhibition [3] -6.24% | Potency [4] > 20.6 µM

COc1ccc(C(=O)OC(C)CN2CCN(C)CC2)cc1OC (centres undefined)
inactive: activity change, negative = inhibition [1] 4.78% | activity change, negative = inhibition [2] -6.37% | activity, negative = inhibition [3] 11.6% | Potency [4] > 20.6 µM

Cc1cc(C)n2c3c(c(C#N)c2n1)CC(C)(C)OC3
inactive: activity change, negative = inhibition [1] 5.4% | activity change, negative = inhibition [2] -2.38% | activity, negative = inhibition [3] -0.114% | Potency [4] > 20.6 µM

O=C(Nc1ccccn1)c1ccc(=O)[nH]n1
inactive: activity change, negative = inhibition [1] -7.67% | activity change, negative = inhibition [2] 0.366% | activity, negative = inhibition [3] 1.32% | Potency [4] > 20.6 µM

Cc1nn2c(-c3ccc(Cl)cc3)nnc2s1
inactive: activity change, negative = inhibition [1] -4.06% | activity change, negative = inhibition [2] -5.76% | activity, negative = inhibition [3] 14.5% | Potency [4] > 20.6 µM

CCc1[nH]c(=O)c(C#N)c2c1CCCC2
inactive: activity change, negative = inhibition [1] 3.3% | activity change, negative = inhibition [2] -7.46% | activity, negative = inhibition [3] 4.68% | Potency [4] > 20.6 µM

CCOc1nc(-c2ccncc2)nc2ccccc12
inactive: activity change, negative = inhibition [1] -12% | activity change, negative = inhibition [2] 2.73% | activity, negative = inhibition [3] -6.2% | Potency [4] > 20.6 µM
